Data from PubChem BioAssay AID1362 (SRMLSC, 2008).
The campaign covered roughly 190,000 compounds. About 4,000 (2.1%) were called active. No stated cut-off is given here; in the data, active means inhibition above about 58%; inactive means the rest, inconclusive results apart; tested in S. cerevisiae. Only a selection was taken, and actives are over-represented in it overall.

Assay: growth inhibition of WT strain, primary screen, mitochondrial fusion inhibitor project, WT and mutant strains, chemical genetic (AID 1362)
Details: mitochondrial fusion phenotypic screen, at 10 µM
[1] = WT strain, growth inhibition, stronger effect = higher value

Row | Structure (SMILES) | inhibition [1] | inhibition (mutant strain inhibition) [%]
1 | CC(CN1CCOCC1)c1ccccc1 (centres undefined) | -5.68% (inactive) | 13.1
2 | COc1ccc(C(=O)N2CC3(C)CC2CC(C)(C)C3)cc1OC (centres undefined) | -9.9% (inactive) | 6.2
3 | CCOC(=O)Cc1csc(SCC(=O)NC(C)C23CC4CC(CC(C4)C2)C3)n1 (centres undefined) | 59.2% (active) | 26.1
4 | COc1ccc(NC(=O)COc2ccc(C(=O)OCC(=O)N(C)C3CCS(=O)(=O)C3)cc2OC)cc1 (centres undefined) | -3.64% (inactive) | 1.53
5 | C=CCN(CC=C)CCOc1ccccc1[N+](=O)[O-] | 1.42% (inactive) | 1.87
6 | Cc1ccc2c(c1)C1CN(C)CCC1N2C(=S)Nc1ccc(OC(F)F)cc1 (centres undefined) | 17.8% (inactive) | 8.65
7 | Cc1ccc(NC(=O)N2CCC(c3nc4c(nnn4Cc4c(F)cccc4Cl)c(=O)[nH]3)CC2)cc1 | -0.04% (inactive) | 3.09
8 | Cc1cc(O)c(NC(=O)c2ccc(C)c([N+](=O)[O-])c2)cc1C | -6.28% (inactive) | -4.47
9 | O=C(O)/C=C/c1ccc(S(=O)(=O)N2CCCCCC2)cc1 | -9.59% (inactive) | 10.2
10 | Cc1ccc2c(c1)C1CN(C)CCC1N2C(=O)c1ccccc1NS(=O)(=O)c1ccc(F)cc1C (centres undefined) | -2.24% (inactive) | -7.82
11 | COc1ccc(OC)c2c(N)c(C#N)c(C(F)(F)C(F)(F)F)nc12 | 61.3% (active) | -8.43
12 | NC(=O)c1ccc(NC(=O)COC(=O)c2c3c(nc4ccccc24)/C(=C\c2ccc4c(c2)OCO4)CCC3)cc1 | 62.3% (active) | -2.13
13 | COc1c(F)c(F)c(C(=O)O)c(Nc2ccccc2C)c1F | 74.2% (active) | 15.4
14 | Cc1cccc(NC(=S)Nc2ccc(Br)cc2)c1 | -2.23% (inactive) | -3.76
15 | COc1ccc(-n2c(C)cc(C(=O)CSc3nnc(-c4cccs4)o3)c2C)cc1 | 4.34% (inactive) | 23
16 | Cc1cc2ccccc2n1CCC(=O)O | 7.54% (inactive) | 5.92
17 | O=C(Nc1ccccc1F)c1ccc(Cn2cc(Br)cn2)cc1 | 10.6% (inactive) | -0.75
18 | S=C(NCCc1ccccc1)NCC1CCCO1 (centres undefined) | -1.69% (inactive) | 7.51
19 | Cn1c(=O)c2c(nc(SCC(=O)Nc3ccccc3N3CCCCC3)n2C)n(C)c1=O | 12.6% (inactive) | -10.4
20 | COc1ccc(OC)c(NC(=O)CN2CCN(C(=O)c3ccco3)CC2)c1 | -14.9% (inactive) | -24.9
21 | CCCN(CCC)c1ccc(C(O)c2nnc(-c3ccccc3)o2)cc1 (centres undefined) | 76.5% (active) | 31.6

Row | Structure (SMILES) | inhibition [1] | inhibition (mutant strain inhibition) [%]
22 | CCN1CCN(C(C(=O)NC2CCCC2)c2cc3c(cc2[N+](=O)[O-])OCO3)CC1 (centres undefined) | 2.26% (inactive) | -2.37
23 | COc1cccc(NC(=S)N(Cc2ccc(C)cc2)Cc2ccccn2)c1 | 4.22% (inactive) | 20.6
24 | NC(=O)c1ccccc1N(Cc1ccccc1)S(=O)(=O)c1ccccc1 | -1.27% (inactive) | 17.1
25 | N#CCSc1nn(-c2ccc(F)cc2)c(=S)s1 | 4.11% (inactive) | -30.5
26 | CC(=O)C1=C(O)C(=O)N(c2cccnc2)C1c1ccc([N+](=O)[O-])cc1 (centres undefined) | 2.65% (inactive) | -8.89
27 | Cc1c(CN2CCC(CO)(CCOc3ccccc3)CC2)[nH]c2ccc(Cl)cc12 | 94.7% (active) | 93.1
28 | CC1=CC=CC2=N/C(=N\S(=O)(=O)c3ccc(F)cc3F)c3ccccc3CN12 | 7.93% (inactive) | -4.27
29 | COc1cccc(CC2(CO)CCN(Cc3cnc(-c4cccc(C)c4)nc3)CC2)c1 | -0.71% (inactive) | -25.4
30 | CNC(=O)CN1C(=O)c2ccccc2S1(=O)=O | 12.2% (inactive) | -7.85
31 | O=C(CCCn1c(SCC(=O)c2ccc(F)cc2)nc2ccccc2c1=O)NCc1ccco1 | 7.88% (inactive) | 15.5
32 | COCCn1c(Cc2cccn2C)nnc1SCC(=O)Nc1nccs1 | 1.47% (inactive) | 4.94
33 | CCN(CC)S(=O)(=O)c1ccc(Cl)c(NC(=O)c2ccncc2)c1 | -7.6% (inactive) | -15.4
34 | CSc1ccccc1NC(=O)CN(C)CC(=O)Nc1cccc(Br)c1 | 21.6% (inactive) | -2.69
35 | O=C(CSc1ncn[nH]1)NCc1ccc2c(c1)OCO2 | -7.65% (inactive) | 6.4
36 | Brc1ccc2nc(N3CCCC3)sc2c1 | 14.9% (inactive) | 19.6
37 | O=c1c(-c2ccc3c(c2)OCCO3)c(C(F)(F)F)oc2cc(O)cc(O)c12 | 70.7% (active) | 42.8
38 | c1ccc2c(c1)OCC(CNc1ncnc3nc[nH]c13)O2 (centres undefined) | 5.51% (inactive) | -5.69
39 | COCCNC(=S)Nc1cc(S(=O)(=O)N2CCOCC2)ccc1N1CCCCC1 | 22% (inactive) | 22.7
40 | CC(=O)c1cccc(-n2nnnc2SCC(=O)NNC(=O)C2CCCCC2)c1 | 6.05% (inactive) | 12.8
41 | COc1ccc(N2CCN(Cc3ccc(Br)s3)CC2)cc1 | 20.2% (inactive) | 14.9
42 | O=C(O)c1ccc(NC(=O)c2cccs2)cc1 | -8.36% (inactive) | 1.63
